The text below walks through data of PubChem BioAssay (EPA / NIEHS).

Usually AC50 stands for the concentration giving half of the maximal activity seen.

Read-out in assay [1]: Human Leukocyte Antigen - DR isotype (HLADR), HLA-DRA (gene 3122)
In words: BSK_BE3C_HLADR: BioMAP Diversity Plus: BE3C Assay for Human Leukocyte Antigen - DR isotype (HLADR) Biomarker Activity (AID 2283032). As to conditions: primary human bronchial epithelial cells; actives raise or lower the signal. The essentials: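 BioMAP BE3C format: human bronchial epithelium, 24 h compound treatment, ELISA detection of HLA-DR, with bidirectional analysis relative to DMSO.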

Read-out in assay [2]: Interferon-gamma inducible Protein 10 (IP10), CXCL10 (gene 3627)
In words: BSK_BE3C_IP10: BioMAP Diversity Plus: BE3C Assay for Interferon-gamma inducible Protein 10 (IP10) Biomarker Activity (AID 2283034). The following applies: primary human bronchial epithelial cells; actives raise or lower the signal. In short, it runs like this: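 BE3C cells (human bronchial epithelial, primary); 24 h exposure; ELISA for IP-10; DMSO-referenced bidirectional fit.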

Read-out in assay [3]: Monokine induced gamma interferon (MIG), CXCL9 (gene 4283)
In words: BSK_BE3C_MIG: BioMAP Diversity Plus: BE3C Assay for Monokine induced gamma interferon (MIG) Biomarker Activity (AID 2283035).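 Also: MIG protein measured by ELISA in BE3C cultures after 24 h of dosing.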 As to conditions: primary human bronchial epithelial cells; actives raise or lower the signal. In short, it runs like this: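 hu bronchial epithelial 1° cells, 24 h cpd; MIG by ELISA; bidirectional fit, DMSO = baseline.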

Read-out in assay [4]: Plasminogen activator inhibitor-1 (PAI1), SERPINE1 (gene 5054)
In words: BSK_BE3C_PAI1: BioMAP Diversity Plus: BE3C Assay for Plasminogen activator inhibitor-1 (PAI1) Biomarker Activity (AID 2283037). As to conditions: primary human bronchial epithelial cells; actives raise or lower the signal. In short, it runs like this: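 In this multiplexed primary-cell system, bronchial epithelial cells receive test chemical and are sampled at 24 h. PAI-1 is read by ELISA, with DMSO serving as negative control for bidirectional fitting.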

Read-out in assay [5]: urokinase plasminogen activator (uPA), PLAU (gene 5328)
In words: BSK_BE3C_uPA: BioMAP Diversity Plus: BE3C Assay for urokinase plasminogen activator (uPA) Biomarker Activity (AID 2283038).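 Also: uPA protein level quantified by ELISA in cell cultures; uPA read one day after compound addition.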 The following applies: primary human bronchial epithelial cells; actives raise or lower the signal. The essentials:
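Bronchial epithelial cells (human, primary); chemical 24 h; uPA by ELISA; bidirectional fit vs DMSO. SRB (0.1%, after 10% TCA fixation, 560 nm) in parallel cultures for cytotoxicity.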

Read-out in assay [6]: Urokinase-type plasminogen activator receptor (uPAR), PLAUR (gene 5329)
In words: BSK_BE3C_uPAR: BioMAP Diversity Plus: BE3C Assay for Urokinase-type plasminogen activator receptor (uPAR) Biomarker Activity (AID 2283039).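 Also: uPAR protein level measured by ELISA on the cells; cells exposed to compound for one day before measurement.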 As to conditions: primary human bronchial epithelial cells; actives raise or lower the signal. In short, it runs like this:
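Chemically treated human bronchial epithelial cells (lung primary) are assayed for uPAR by ELISA after 24 h, with data fitted in both directions using DMSO as negative control.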

Read-out in assay [7]: Interleukin-6 (IL6), IL6 (gene 3569)
In words: BSK_CASM3C_IL6: BioMAP Diversity Plus: CASM3C Assay for Interleukin-6 (IL6) Biomarker Activity for (AID 2283040). As to conditions: primary human coronary artery smooth muscle cells; actives raise or lower the signal.

Read-out in assay [8]: Tissue plasminogen activator (tPA), PLAT (gene 5327)
In words: BSK_BE3C_tPA: BioMAP Diversity Plus: BE3C Assay for Tissue plasminogen activator (tPA) Biomarker Activity (AID 2283041).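 Also: tPA level quantified by ELISA one day after compound addition.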 The following applies: primary human bronchial epithelial cells; actives raise or lower the signal. The essentials: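 Using human lung primary bronchial epithelial cells, tPA was measured by ELISA 24 h after dosing; data fitted relative to DMSO.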

Read-out in assay [9]: Interleukin-8 (IL8), CXCL8 (gene 3576)
In words: BSK_CASM3C_IL8: BioMAP Diversity Plus: CASM3C Assay for Interleukin-8 (IL8) Biomarker Activity (AID 2283042).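 Also: IL-8 protein level quantified by ELISA.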 As to conditions: primary human coronary artery smooth muscle cells; actives raise or lower the signal.

Read-out in assay [10]: Human Leukocyte Antigen - DR isotype (HLADR), HLA-DRA (gene 3122)
In words: BSK_CASM3C_HLADR: BioMAP Diversity Plus: CASM3C Assay for Human Leukocyte Antigen - DR isotype (HLADR) Biomarker Activity (AID 2283043).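 Also: cell-surface HLA-DR protein level quantified by ELISA.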 As to conditions: primary human coronary artery smooth muscle cells; actives raise or lower the signal.

Read-out in assay [11]: Macrophage colony-stimulating factor (MCSF), CSF1 (gene 1435)
In words: BSK_CASM3C_MCSF: BioMAP Diversity Plus: CASM3C Assay for Macrophage colony-stimulating factor (MCSF) Biomarker Activity (AID 2283044).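 Also: M-CSF protein amount quantified by ELISA after 24 h exposure.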 The following applies: primary human coronary artery smooth muscle cells; actives raise or lower the signal.

Read-out in assay [12]: Low-density lipoprotein receptor (LDLR), LDLR (gene 3949)
In words: BSK_CASM3C_LDLR: BioMAP Diversity Plus: CASM3C Assay for Low-density lipoprotein receptor (LDLR) Biomarker Activity (AID 2283045).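 Also: LDLR protein level on the cell surface quantified by ELISA.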 As to conditions: primary human coronary artery smooth muscle cells; actives raise or lower the signal.

Read-out in assay [13]: Monocyte Chemoattractant Protein-1 (MCP1), CCL2 (gene 6347)
In words: BSK_CASM3C_MCP1: BioMAP Diversity Plus: CASM3C Assay for Monocyte Chemoattractant Protein-1 (MCP1) Biomarker Activity (AID 2283046).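 Also: MCP-1 level quantified by ELISA 24 h after dosing.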 As to conditions: primary human coronary artery smooth muscle cells; actives raise or lower the signal.

A short description of assay [14]: BSK_CASM3C_Proliferation: Cell Proliferation Assessment in the BioMAP Diversity Plus: CASM3C Assay (AID 2283047).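 Also: sulforhodamine B total protein stain as relative cell number at 560 nm; sub-confluent cells exposed 48 h before staining; fitted both ways against DMSO so gain or loss of cell number.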 As to conditions: primary human coronary artery smooth muscle cells.
Read-out in assay [15]: Monokine induced gamma interferon (MIG), CXCL9 (gene 4283)
In words: BSK_CASM3C_MIG: BioMAP Diversity Plus: CASM3C Assay for Monokine induced gamma interferon (MIG) Biomarker Activity (AID 2283048).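 Also: MIG protein level measured by ELISA.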 The following applies: primary human coronary artery smooth muscle cells; actives raise or lower the signal.

Read-out in assay [16]: serum amyloid A (SAA), SAA1 (gene 6288)
In words: BSK_CASM3C_SAA: BioMAP Diversity Plus: CASM3C Assay for serum amyloid A (SAA) Biomarker Activity (AID 2283049).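 Also: SAA protein level quantified by ELISA.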 As to conditions: primary human coronary artery smooth muscle cells; actives raise or lower the signal.

The nature of assay [17]: BSK_CASM3C_SRB: Viability Assessment in the BioMAP Diversity Plus: CASM3C Assay (AID 2283050).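 Also: total protein by SRB staining as cytotoxicity measure in parallel cultures.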 The following applies: primary human coronary artery smooth muscle cells.
Read-out in assay [18]: Thrombomodulin, THBD (gene 7056)
In words: BSK_CASM3C_Thrombomodulin: BioMAP Diversity Plus: CASM3C Assay for Thrombomodulin Biomarker Activity (AID 2283051).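 Also: thrombomodulin protein level measured by ELISA 24 h after dosing.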 The following applies: primary human coronary artery smooth muscle cells; actives raise or lower the signal.

Read-out in assay [19]: Transforming growth factor beta 1 (TGFb1), TGFB1 (gene 7040)
In words: BSK_BE3C_TGFb1: BioMAP Diversity Plus: BE3C Assay for Transforming growth factor beta 1 (TGFb1) Biomarker Activity (AID 2283036;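 also: TGF-b1 protein level measured by ELISA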). The following applies: primary human bronchial epithelial cells; actives raise or lower the signal. The essentials: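 TGF-b1 measured via ELISA, 24 h after chemical dosing of human bronchial epithelial cells (BE3C). Overt cytotoxicity assessed in parallel by SRB (0.1%, TCA-fixed, 560 nm); analysis bidirectional relative to DMSO.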

Each structure is given as a SMILES string. Activity calls are given as the source filed them. The calls were made as follows: active = hit-call score of the fitted dose curve at least 0.9, where 1 is the maximum; inactive = score below 0.9.

Regarding `Nc1ccccc1N`, the outcome in assay [1], in [2], in [3], in [4], in [5] and in assay [6] was inactive. Moreover, the outcome in assay [7], in [8], in assay [9], in [10], in assay [11] and in [12] was inactive. The result in [13], in assay [14], in [15], in assay [16], in assay [17] and in [18] was inactive.
Turning to `O=C(OCCCCCOC(=O)c1ccccc1)c1ccccc1`, the outcome in assay [1], in assay [2], in [3], in assay [4], in assay [5] and in assay [6] was inactive. The result in assay [7], in [8], in assay [9], in [10], in assay [11] and in assay [12] was inactive. The outcome in [13], in [14], in [15], in [16], in assay [17] and in [18] was inactive.
With `O=C(O)Cc1ccccc1Nc1c(Cl)cccc1Cl`, the outcome in assay [1], in assay [2], in assay [3], in [4], in [5] and in assay [6] was inactive. For the same compound, the result in [7], in [8], in assay [9], in assay [10], in assay [11] and in [12] was inactive. In addition, the result in assay [13], in assay [14], in [15], in assay [16], in assay [17] and in assay [18] was inactive.
Take `CC(=O)Oc1ccccc1C(=O)O`: the outcome in assay [1], in assay [2], in assay [3], in [19], in assay [4] and in assay [5] was inactive. Moreover, the result in assay [6], in assay [7], in assay [8], in assay [9], in [10] and in assay [11] was inactive. In addition, the outcome in [12], in assay [13], in assay [14], in assay [15], in assay [16] and in assay [17] was inactive. The result in assay [18] was inactive.
`C1CCC(SSC2CCCCC2)CC1`: the outcome in assay [1], in assay [2], in assay [3], in assay [19], in [4] and in assay [5] was inactive. The outcome in [6], in assay [7], in assay [8], in assay [9], in assay [11] and in [12] was inactive. Further, the result in assay [15], in [16] and in [17] was inactive. Moreover, the half-maximal activity concentration (AC50) is 30.5 µM (active) in assay [10], 31.5 µM (active) in assay [13], 34.1 µM (active) in assay [14] and 14.8 µM (active) in assay [18].
With `CC1(C)NC(=O)NC1=O`, the result in assay [1], in [2], in [3], in assay [4], in assay [5] and in [6] was inactive. In addition, the outcome in assay [7], in assay [8], in assay [9], in [10], in [11] and in [12] was inactive. For the same compound, the result in assay [13], in [14], in assay [15], in [16], in [17] and in assay [18] was inactive.
With `O=c1[nH]cc(F)c(=O)[nH]1`, the outcome in [1], in assay [2], in [3], in assay [19], in [4] and in [5] was inactive. Besides, the result in assay [6], in assay [7], in [8], in [9], in [10] and in assay [11] was inactive. The result in assay [12], in [13], in assay [15], in [16], in [17] and in [18] was inactive. In addition, the half-maximal activity concentration (AC50) in [14] was 13.7 µM (active).
